From PubChem BioAssay (NCATS)
Results filed as inconclusive are left out. Calls of active or inactive are those of the source. The call rests on the fitted dose curve; in most records, active means well fitted inhibition curve with a large enough effect; inconclusive means small, poorly fitted or top-dose-only effect; inactive means no such curve, though single readings can be large or run the other way.

Assay: Primary qHTS for small molecule stabilizers of the endoplasmic reticulum resident proteome: Secreted ER Calcium Modulated Protein (SERCaMP) assay (AID 1508630)
Settings: SH-SY5Y GLuc-SERCaMP (Gaussia luciferase released on ER calcium loss) secretion, thapsigargin, luminescence; series mostly up to 38.4 µM; activity change, negative = inhibition: at the top concentration
Outline: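 GLuc-SERCaMP-expressing SH-SY5Y cells, pretreated 16 h with compound, are challenged with thapsigargin to empty ER calcium stores; after 4 h, coelenterazine is added directly to the medium and luminescence is imaged.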
On the % scale 0 is the no-effect control and ±100 the full control effect.

SMILES	activity change, negative = inhibition
C#C[C@]1(O)CC[C@@H]2[C@@H]3CCC4=CC(=O)CC[C@@H]4[C@H]3CC[C@@]21CC	96.6% (inactive)
CC[C@]12C=CCN3CC[C@@]4(c5cc([C@@]6(C(=O)OC)C[C@H]7C[C@@H](C(C)(F)F)CN(Cc8c6[nH]c6ccccc86)C7)c(OC)cc5N(C)[C@H]4[C@@](O)(C(=O)OC)[C@H]1OC(C)=O)[C@@H]32	41.9% (inactive)
COc1cc2c(cc1O)CCC1C2CC[C@@]2(C)C1CC[C@@H]2O (stereo partly specified)	243% (inactive)
CS[C@H]1SC[C@@H]2C(=O)N(C)[C@H](C(C)C)C(=O)OC[C@H](NC(=O)c3cnc4ccccc4n3)C(=O)N[C@H](C)C(=O)N(C)[C@@H]1C(=O)N(C)[C@H](C(C)C)C(=O)OC[C@H](NC(=O)c1cnc3ccccc3n1)C(=O)N[C@H](C)C(=O)N2C	188% (inactive)
O=C(C=CC#Cc1cccc(NS(=O)(=O)c2ccccc2)c1)NO	147% (inactive)
CC(C)N(CC[C@H](c1ccccc1)c1cc(CO)ccc1O)C(C)C	5.13% (inactive)
CC(=O)[C@]1(O)Cc2c(O)c3c(c(O)c2[C@@H](O[C@H]2C[C@H](N)[C@@H](O)[C@H](C)O2)C1)C(=O)c1ccccc1C3=O	195% (inactive)
C[C@@]12C[C@@]3(O)O[C@@H](O1)[C@]1(COC(=O)c4ccccc4)[C@@H]3C[C@@]12O[C@@H]1O[C@H](CO)[C@@H](O)[C@H](O)[C@@H]1O	-1.58% (inactive)
CN[C@@H]1C[C@H]2O[C@@](C)([C@H]1OC)n1c3ccccc3c3c4c(c5c6ccccc6n2c5c31)C(=O)N[C@H]4O	262% (inactive)
O=C(O)C(=O)Nc1cccc(C2=NN=N[N]2)c1	16.1% (inactive)
N#CC(=C(N)Sc1ccc(N)cc1)c1ccccc1C(F)(F)F	111% (inactive)
O=C(O)C[C@H](O)C[C@H](O)C=Cc1c(C2CC2)nc2ccccc2c1-c1ccc(F)cc1	17.4% (inactive)
CCc1cnn2c(NCc3ccc[n+]([O-])c3)cc(N3CCCC[C@@H]3CCO)nc12	253% (inactive)
COc1cc([C@@H]2c3cc4c(cc3[C@@H](O[C@@H]3O[C@@H]5CO[C@@H](c6cccs6)O[C@@H]5[C@H](O)[C@@H]3O)[C@H]3COC(=O)[C@H]23)OCO4)cc(OC)c1O	216% (inactive)
C[C@H](NCc1ccc2c(c1)nc(NC(=O)c1ccc(-c3cn[nH]c3)s1)n2CCc1ccccc1)C(C)(C)C	0% (inactive)
C[C@@]12C(=O)OC(=O)[C@@]1(C)C1CCC2O1	70.1% (inactive)
CC(=O)OCC(=O)[C@@]12N=C(C)O[C@H]1C[C@H]1[C@@H]3CCC4=CC(=O)C=C[C@]4(C)[C@@H]3[C@@H](O)C[C@@]12C	26% (inactive)
CC[C@H]1OC(=O)[C@H](C)[C@@H](O[C@H]2C[C@@](C)(OC)[C@@H](O)[C@H](C)O2)[C@H](C)[C@@H](O[C@@H]2O[C@H](C)C[C@H](N(C)C)[C@@H]2O)[C@](C)(OC)C[C@@H](C)C(=O)[C@H](C)[C@@H](O)[C@]1(C)O	-6.21% (inactive)
CC(=O)C1=C(O)C=C2Oc3c(C(C)=O)c(O)c(C)c(O)c3C2(C)C1=O (stereo unspecified)	21.9% (inactive)
CNC(=O)c1ccc(Nc2cc(Nc3ccccc3S(=O)(=O)C(C)C)c3cc[nH]c3n2)nc1	-6.71% (inactive)
CC(=CC(=O)Nc1ccccc1C(=O)O)c1ccc2ccccc2c1	101% (inactive)
Cc1nc(NC(=O)N2CCC[C@@H]2C(N)=O)sc1-c1ccnc(C(C)(C)C(F)(F)F)c1	157% (inactive)
C[C@]12CCC(=O)C=C1[C@@H]1CC1[C@H]1[C@H]3[C@@H]4C[C@H]4[C@@]4(CCC(=O)O4)[C@@]3(C)CC[C@H]12 (stereo partly specified)	-53.3% (inactive)
COC(=O)C=CC(=O)OC	140% (inactive)
C[C@H](CCC(=O)O)[C@H]1CC[C@H]2[C@@H]3[C@H](O)C[C@@H]4C[C@H](O)CC[C@]4(C)[C@@H]3CC[C@]12C	-29.1% (inactive)
CC(C)(C)[N+]([O-])=Cc1ccc(S(=O)(=O)O)cc1S(=O)(=O)O	-0.893% (inactive)
